Measured values published in PubChem BioAssay AID1259400 (National Center for Advancing Translational Sciences (NCATS), 2018).
Among all 350,000 compounds or so, about 2,100 (0.6%) were called active. Roughly 1% stayed inconclusive and do not appear here.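 The calls were made as follows: active = activity change of -60% or lower, but not beyond a set lower limit; inconclusive = change between -60% and -40%, or beyond the set limit; inactive = change above -40%.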 The sample as a whole holds a higher share of actives than the screen did.

biological target: Relaxin receptor 1 (Homo sapiens) (UniProt Q9HBX9); experiment: qHTS Assay for Antagonists of the Relaxin Receptor RXFP1; settings: HEK293-RXFP1, relaxin-stimulated cAMP HTRF, 30 min; at 57.5 µM; active compounds read low
Sequence (Q9HBX9 whole entry, looked up): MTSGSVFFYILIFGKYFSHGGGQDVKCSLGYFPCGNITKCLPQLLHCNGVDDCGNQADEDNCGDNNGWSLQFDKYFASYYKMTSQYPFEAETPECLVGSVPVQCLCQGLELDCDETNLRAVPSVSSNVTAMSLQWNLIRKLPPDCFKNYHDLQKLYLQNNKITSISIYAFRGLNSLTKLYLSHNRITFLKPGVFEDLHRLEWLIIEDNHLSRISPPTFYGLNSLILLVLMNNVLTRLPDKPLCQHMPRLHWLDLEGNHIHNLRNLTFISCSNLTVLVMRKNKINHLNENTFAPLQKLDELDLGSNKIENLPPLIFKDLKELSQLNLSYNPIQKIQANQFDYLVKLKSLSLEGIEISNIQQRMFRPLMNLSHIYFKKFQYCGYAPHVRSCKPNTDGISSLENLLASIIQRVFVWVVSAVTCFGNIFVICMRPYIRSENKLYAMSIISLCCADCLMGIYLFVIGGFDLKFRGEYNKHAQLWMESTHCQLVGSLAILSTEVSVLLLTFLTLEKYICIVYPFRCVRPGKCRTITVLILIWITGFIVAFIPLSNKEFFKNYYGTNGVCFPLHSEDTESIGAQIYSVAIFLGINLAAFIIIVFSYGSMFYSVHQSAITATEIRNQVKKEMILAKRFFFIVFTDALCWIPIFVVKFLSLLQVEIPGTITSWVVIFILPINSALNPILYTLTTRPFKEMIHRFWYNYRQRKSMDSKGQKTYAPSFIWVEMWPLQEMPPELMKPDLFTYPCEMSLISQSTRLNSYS
% is scaled to controls: 0 for no effect and ±100 for the full control effect.

SMILES | activity change, negative = inhibition
Cc1ccc(-c2nc3ccccn3c2Nc2c(C)cccc2C)o1 | -10.4% (inactive)
Cc1cccc(NC(c2cccc(F)c2)c2ccc3ccc(C)nc3c2O)n1 (stereo not given) | -1.75% (inactive)
O=C1CSc2ccc(C(=O)NCc3ccccn3)cc2N1 | 5.23% (inactive)
CC(C)OCC(O)CN1CCN(C(c2ccccc2)c2ccccc2)CC1 (stereo not given) | -2.44% (inactive)
CCOc1ccc(N(CC)S(=O)(=O)N2CCCC(C(=O)NCc3ccc(Cl)cc3)C2)cc1 (stereo not given) | -18.5% (inactive)
O=C(CSc1oc(-c2ccc(F)cc2)nc1S(=O)(=O)c1ccc(Br)cc1)NC1CCCCC1 | -5.96% (inactive)
C=C(C)COc1ccc(-c2nc(N)ncc2-c2ccccc2OC)c(O)c1 | -62% (active)
Cc1cc(C)cc(OC(C)C(=O)Nc2nc3c(s2)CCCC3)c1 (stereo not given) | -103% (active)
NCC[C@H](O)C(=O)N[C@@H]1C[C@H](N)[C@@H](O[C@H]2O[C@H](CN)[C@@H](O)[C@H](O)[C@@H]2O)[C@H](O)[C@@H]1O[C@H]1O[C@H](CO)[C@@H](O)[C@H](N)[C@@H]1O | -6.65% (inactive)
CCCc1cc(=O)n2[nH]c(NCc3ccc(CC)cc3)nc2n1 | -11.6% (inactive)
CC1(C(=O)N/N=C/c2cc3c(cc2Br)OCO3)CC1(Br)Br (stereo not given) | -82.7% (active)
O=[N+]([O-])c1c(NCCO)cc(Sc2nc3ccccc3s2)c2nonc12 | -71% (active)
CSc1ccccc1-c1nnc(NC(=O)c2ccc3c(c2)OCCO3)o1 | 23.7% (inactive)
Cc1ccc(-c2nc3cccc(C)n3c2Nc2ccc3c(c2)OCCO3)cc1 | 3.27% (inactive)
Cc1nc(SCC(=O)Nc2ccc(C(=O)O)cc2)n[nH]1 | -9% (inactive)
COc1ccc(OC)c(CNC(=O)CN2C(=O)CCn3nc(-c4cn(C)c5ccccc45)cc32)c1 | -2.73% (inactive)
Cc1cccc(N2CCN(C(=O)c3cnc(N4CCCC4)nc3C)CC2)c1C | -77.6% (active)
Cc1c(C)n(Cc2ccc(Cl)cc2)c2ccc(C(=O)NCCc3ccc(S(N)(=O)=O)cc3)cc12 | -10.3% (inactive)
CCc1ccc(NC(=O)c2sc3nc4c(cc3c2N)CN(CC)CC4)cc1 | -24.5% (inactive)
O=C(COC(=O)c1ccccn1)NNC(=O)c1ccc(Br)cc1 | -5.4% (inactive)
O=S(=O)(NCC(c1ccccc1)N1CCc2ccccc21)c1ccccc1 (stereo not given) | -18.8% (inactive)
CC(=O)c1c(C)[nH]c(=S)c(C#N)c1-c1ccc(F)cc1 | 7.17% (inactive)
Cc1ccc(NC(=O)CSc2nc3ccccc3c3nc(CCn4cncc4C)nn23)cc1F | -6.58% (inactive)

SMILES | activity change, negative = inhibition
COc1cccc2sc(N(CCCN(C)C)C(=O)C(c3ccccc3)c3ccccc3)nc12 | -77.3% (active)
CCC(=O)N1CCc2cc(Br)cc(S(=O)(=O)CCC(=O)NCCc3ccc(OC)c(OC)c3)c21 | -17.8% (inactive)
c1ccc2c(NC3C4CC5CC(C4)CC3C5)nc(N3CCOCC3)nc2c1 (stereo not given) | -78.7% (active)
CC(C)(C)c1ccc(S(=O)(=O)Nc2ccc(O)c(Sc3nc4ccccc4s3)c2)cc1 | -31% (inactive)
O=c1cnnc(Nc2ccccc2)[nH]1 | 9% (inactive)
Cc1cc(-c2ccccc2)n2nc(-c3ccccc3)cc2n1 | -15.7% (inactive)
O=C(C[n+]1ccc2c(c1)nnn2-c1ccccc1)c1ccc(Cl)cc1 | -11.1% (inactive)
COc1ccc(OC)c(CNC(=O)c2c3c(nc4ccccc24)C(=O)N(C2CCCCC2)C3)c1 | -60.9% (active)
COc1cccc(Cn2c(SCc3ccc(C(=O)N4CCC(C)CC4)cc3)nc3ccncc32)c1 | 0.54% (inactive)
CCCn1c(NCc2ccc(N(CC)CC)cc2)nc2ccccc21 | -15% (inactive)
CN1C(=O)c2ccccc2Sc2ccc(NC(=O)Cc3ccc(Cl)cc3)cc21 | -36% (inactive)
COc1ccc(OCC(O)CNCCNc2nccc(C(F)(F)F)n2)cc1 (stereo not given) | 6.63% (inactive)
N/C(=N\OC(=O)c1ccc([N+](=O)[O-])cc1)c1ccccn1 | 8.07% (inactive)
Cc1ccc(CN(C(=O)COc2ccc(Cl)cc2C)C2CCS(=O)(=O)C2)o1 (stereo not given) | -6.16% (inactive)
O=C(NCCCO)c1nn(-c2ccc(Cl)cc2)nc1CO | -16.3% (inactive)
Cc1ccc(CN2CCC(CNC(=O)c3cnn(-c4ccccc4Cl)c3C3CCN(C(=O)OC(C)(C)C)CC3)CC2)cc1 | -35.3% (inactive)
Cc1nn(-c2ccccc2)c(Cl)c1/C=N/NC(=O)c1nn(C)cc1[N+](=O)[O-] | -8.41% (inactive)
CCc1nnc(NC(=O)c2ccco2)s1 | 0.195% (inactive)
Cn1cccc1/C=C1\SC(=S)N(NC(=O)c2ccc(Cl)cc2)C1=O | -8.62% (inactive)
COCc1c(C(=O)N/N=C\c2cccnc2)nnn1-c1nonc1N | -21.1% (inactive)
Cc1cccc(Cn2c(SCc3ccc(C(=O)N4CCC(C)CC4)cc3)nc3ccncc32)c1 | -27.4% (inactive)
CC(C)Cn1c(=O)c2ccccc2n2c(CCC(=O)N3CCN(c4cccc(Cl)c4)CC3)nnc12 | -87.5% (active)
CCOC(=O)c1cnc2c(C)cc(C)cc2c1Nc1ccc(N2CCOCC2)cc1 | -5% (inactive)

SMILES | activity change, negative = inhibition
CC1CCN(S(=O)(=O)c2ccc3c(ccn3CCC(=O)NCc3ccc(N(C)C)cc3)c2)CC1 | -7.88% (inactive)
COc1cccc(-c2noc(C3CCCN(C(=O)c4ccc(F)cc4)C3)n2)c1 (stereo not given) | -66.4% (active)
CC(C)OC(=O)c1ccc(NCc2cc(O)ccc2O)cc1Cl | -85.7% (active)
CCC(=O)Nc1ccc(C)cc1-c1nc2ccccc2n(Cc2ccccc2)c1=O | -2.19% (inactive)
CCCCOCCOC(=O)c1cccnc1 | 8.56% (inactive)
COc1ccc(N2CCN(C(=O)CNC(=O)c3ccc(Br)o3)CC2)cc1 | -3.36% (inactive)
Nc1nonc1-n1nnc(C(=O)N/N=C\c2ccncc2)c1CN1CCCCC1 | 7.31% (inactive)
COc1cc(CNC2CCCCC2)c(Br)cc1OC1CCCC1 | -7.24% (inactive)
OCC(CO)(CO)NCc1ccc(-c2ccccc2)cc1 | -7.18% (inactive)
COc1ccccc1N1CCN(S(=O)(=O)CCNC(=O)COc2ccc(F)cc2)CC1 | 8.32% (inactive)
Cc1ccc(C2C=C(c3ccc(Cl)cc3)Nc3nc(NC(=O)CCC(=O)O)nn32)cc1 (stereo not given) | -0.127% (inactive)
Cc1nnc(N/N=C/C2CC=CCC2)[nH]c1=O (stereo not given) | -71.6% (active)
CCc1ccc(N2C(=O)CN(S(=O)(=O)CC)CC2(C)C(=O)NC2CCCCC2)cc1 (stereo not given) | 4.08% (inactive)
O=C(CSc1nc(=O)[nH]c2c1CCCC2)Nc1cc(C(F)(F)F)ccc1Cl | 6.44% (inactive)
O=C(Nc1c(C(=O)N2CCN(c3ccc(F)cc3)CC2)oc2ccccc12)c1ccco1 | -14.5% (inactive)
Cc1ccccc1CNC(=O)CCC(=O)N1Cc2ccccc2Oc2ncccc21 | -120% (active)
COc1ccc(CCC(=O)NCCc2csc(-c3ccc(Cl)cc3)n2)cc1 | -21.7% (inactive)
Cc1cccc(NC(=O)Nc2ccc3c(c2)OCO3)n1 | 6.53% (inactive)
CC(=O)c1ccc(N2CCN(c3nc4c(S(=O)(=O)c5ccccc5)nnn4c4ccc(Cl)cc34)CC2)cc1 | -10.3% (inactive)
COc1ccc(C(=O)NCC(c2ccc(N(C)C)cc2)N2CCc3ccccc32)c(OC)c1 (stereo not given) | -11.3% (inactive)
O=C(NNC(=O)C1CCC1)c1ccccc1 | -1.83% (inactive)
CC(=O)C1=C(C)NC(C)=C(C(C)=O)C1c1cn(-c2ccccc2)nc1-c1cccs1 | -18.3% (inactive)
CC(=O)Nc1cccc(C(=O)OCC(=O)Nc2nnc(-c3ccccc3)o2)c1 | -4.64% (inactive)

SMILES | activity change, negative = inhibition
CCC1(CC)Cc2ccccc2-c2nc(CCl)[nH]c(=O)c21 | -80.4% (active)
O=C(N/N=C/c1ccco1)c1csc2c1CCCC2 | -11.1% (inactive)
CCOc1cccc2c1N[C@@H](c1ccc(C(=O)O)cc1)[C@H]1CC=C[C@@H]21 | -4.8% (inactive)
COc1ccccc1C(=O)Nc1c(C(=O)N(C)Cc2ccccc2)sc2nc(C)c(Cl)c(C)c12 | -8.81% (inactive)
Cc1c(NC(=O)Cc2ccccc2)cccc1-c1nc2cccnc2s1 | 5.77% (inactive)
Cc1ccc(-c2cnc(NCc3ccc(C(C)C)cc3)n2C)cc1 | -10.2% (inactive)
COc1cccc(C(=O)NC(=O)Nc2ccc(-c3cc(C(F)(F)F)nn3-c3ccccc3)cc2)c1 | -5.11% (inactive)
Fc1ccc(Nc2nc(SCc3ccccc3Cl)nc3ccccc23)cc1 | -23.1% (inactive)
CC(C)c1ccc(NC(=O)Cn2nnc(C(=O)NCCc3ccccc3)c2N)cc1 | 7.65% (inactive)
CCOC(=O)C1Cn2c(nc3c(c2=O)C(C)(CC)Cc2ccccc2-3)S1 (stereo not given) | -6.89% (inactive)
CC(C)c1ccc(Nc2nnc(SCC(=O)c3nnc(-c4ccccc4)o3)s2)cc1 | -83.3% (active)
O=C(NCC(c1ccc(Cl)cc1)N1CCOCC1)c1ccccc1F (stereo not given) | -0.553% (inactive)
Cc1cc(NC(=O)c2cccc(Cl)c2)ccc1-c1cc2ccccc2oc1=O | -4.13% (inactive)
CCCCN1C(=O)C(C)=C(C)C1OCCc1ccc(OC)c(OC)c1 (stereo not given) | -1.03% (inactive)
COC(=O)c1nn(-c2cccc(Cl)c2)ccc1=O | -8.77% (inactive)
C/C=C/C=N/NC(=O)c1ccncc1 | 14.4% (inactive)
Cn1cnnc1SCC(=O)Nc1ccc(N2CCOCC2)cc1 | -11.8% (inactive)
COc1ccc(CCNC(=O)c2cn(C)c3ccc(S(=O)(=O)N(C)C4CCCCC4)cc3c2=O)cc1OC | -10.4% (inactive)
Cc1ccc(N=C2NC(=O)/C(=C/C=C/c3ccco3)S2)cc1C | -82.4% (active)
O=C(NCCN1CCOCC1)/C(=C/c1ccc(F)cc1)NC(=O)c1ccccc1 | 12.6% (inactive)
Cc1ccc(Nc2c(-c3ccc(Cl)cc3)nc3sccn23)c(C)c1 | -23.7% (inactive)
